hgDAF-12 ag: H. glycines DAF-12 receptor agonists, primary screen, cell-based, luminescence, HEK293, GAL4 fusion, UAS-luciferase. Nuclear hormone receptor DAF-12 (Heterodera glycines), GAL4 fusion. HEK293 GAL4-hgDAF12 UAS-luciferase reporter, agonist luminescence; normalized to butyrate control. activation, % at 6.8 µM. 370,000 tested, 1.8% active. AID 687014, 2013;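 active means activation above a cutoff set at the mean of all screened compounds plus 3 SD, cut at about 10% in these data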;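 further: 0% = DMSO wells and 100% = sodium butyrate wells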
Wee1 degr inh: Wee1 degradation inhibitors, primary screen, cell-based, HeLa, Wee1K328M-luciferase, luminescence. HeLa Luc-Wee1K328M stability; 100% = proteasome inhibitor MG132 effect. Wee1-like protein kinase (Homo sapiens), P30291. AID 1321, 2008. reporter increase, % at 5 µM. 220,000 tested, 1.2% active;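 active means activation above the mean of all tested compounds plus 3 SD, set per screening run, cut at about 8.8% in these data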;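 further: cells exposed to compound for 20 h before luminescence read; 0% = DMSO alone and 100% = MG132 at 30 µM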
DAX1 inh-1: DAX1 (NR0B1) inhibitors on StAR promoter, primary screen, cell-based, luminescence, SF-1 (NR5A1), full-length DAX-1; HEK293T StAR-luciferase reporter, SF-1/DAX-1 repression relief; inhibition, % at 6.8 µM; 370,000 tested, 1.1% active; AID 652010, 2013;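 active means inhibition above the mean over all tested compounds plus 3 SD, cut at about 3.6% in these data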;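 further: 0% = DAX-1 cells with DMSO and 100% = cells lacking DAX-1 with DMSO; higher inhibition means more luminescence from relief of DAX-1 repression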
ssDAF-12 act: S. stercoralis DAF-12 nuclear receptor activators, primary screen, cell-based, luminescence, HEK293, GRIP1 co-expression, lit1-tk-luc; 370,000 tested, 1% active; activation, % at 6.8 µM; Nuclear hormone receptor DAF-12 (Strongyloides stercoralis); HEK293 ssDAF-12/GRIP1 lit1-tk-luc reporter; % of 3 µM dafachronic acid response;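 active means activation above the mean over all tested compounds plus 3 SD, cut at about 0.9% in these data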;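 further: 0% = DMSO-only wells and 100% = 3 µM delta7-dafachronic acid wells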
DAX1 inh-2: DAX1 (NR0B1) inhibitors, primary screen, cell-based, HEK293, Gal4-DAX1, luciferase luminescence; Nuclear receptor subfamily 0 group B member 1 (Homo sapiens), P51843; inhibition, % at 6.75 µM; 340,000 tested, 0.99% active; HEK293 Gal4-DAX1 luciferase reporter;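 active means inhibition above the mean over all tested compounds plus 3 SD, cut at about 4.2% in these data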;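 further: 0% = DAX1-transfected cells with DMSO and 100% = empty-vector control cells with DMSO; inhibition shows as a rise in luminescence from relieved DAX1 repression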
Target sequence (P51843 207-470 limits assumed): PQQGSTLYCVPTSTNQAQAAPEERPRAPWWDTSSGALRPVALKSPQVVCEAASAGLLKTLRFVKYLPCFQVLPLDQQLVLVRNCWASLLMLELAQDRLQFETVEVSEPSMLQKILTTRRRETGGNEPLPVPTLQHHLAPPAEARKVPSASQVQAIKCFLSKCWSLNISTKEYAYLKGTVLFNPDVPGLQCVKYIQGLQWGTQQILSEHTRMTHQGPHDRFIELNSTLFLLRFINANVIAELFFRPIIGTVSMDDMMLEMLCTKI
hcDAF-12 act: H. contortus DAF-12 nuclear receptor activators, primary screen, cell-based, luminescence, HEK293, lit1-tk-luc reporter; HEK293 hcDAF-12 lit1-tk-luc reporter; 0% DMSO, 100% Δ7-dafachronic acid; activation, % at 6.8 µM; 370,000 tested, 1.4% active;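 active means activation above the mean of all tested compounds plus 3 SD, cut at about 5.5% in these data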;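 further: 100% = response to 3 µM Δ7-dafachronic acid high control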
DAX1 inh confirm: DAX1 (NR0B1) inhibitors relieving SF-1 repression, confirmation, cell-based, luminescence, HEK293T, full-length DAX-1, SF-1 activated StAR promoter | shares compounds with DAX1 inh-1 | HEK293T StAR-promoter luciferase reporter, SF-1/DAX-1 repression | inhibition, % at 6.8 µM | 2,400 tested, 87% active;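 active means inhibition above the average of every tested compound plus 3 SD, cut at about 3.8% in these data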;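 further: 0% = DAX-1 cells with DMSO and 100% = no DAX-1 control cells with DMSO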
Target sequence (P51843 whole entry, looked up): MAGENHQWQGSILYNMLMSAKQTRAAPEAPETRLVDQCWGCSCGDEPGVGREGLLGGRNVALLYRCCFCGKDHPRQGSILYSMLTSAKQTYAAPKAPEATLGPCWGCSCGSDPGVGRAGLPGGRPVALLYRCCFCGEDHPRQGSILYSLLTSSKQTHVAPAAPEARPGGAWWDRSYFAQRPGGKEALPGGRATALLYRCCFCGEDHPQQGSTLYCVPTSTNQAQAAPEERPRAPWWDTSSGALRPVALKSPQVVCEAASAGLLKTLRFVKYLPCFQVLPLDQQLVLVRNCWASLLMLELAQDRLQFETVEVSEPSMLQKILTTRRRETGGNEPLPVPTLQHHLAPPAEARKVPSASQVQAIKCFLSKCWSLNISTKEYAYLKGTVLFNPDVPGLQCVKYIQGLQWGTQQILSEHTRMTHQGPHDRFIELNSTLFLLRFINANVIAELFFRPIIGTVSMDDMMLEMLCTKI
SF1 mutant ctr: StAR reporter signal changes without DAX1, counter-screen for DAX1 inhibitor project, cell-based, luminescence, AF-2 mutant SF-1, transactivation; 2,400 tested, 78% active; inhibition, % at 6.8 µM; AID 652136, 2013; shares compounds with DAX1 inh-1; HEK293 StAR-luciferase, SF-1 AF2 mutant;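 active means inhibition above the mean of all tested compounds plus 3 SD, cut at about 3% in these data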;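 further: 0% = DAX-1 transfected cells with DMSO and 100% = cells without DAX-1 with DMSO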
LXR ag: LXR agonists, Gal4 luciferase reporter, confirmation, counter-screen for hcDAF-12 agonist project, cell-based, luminescence, HEK293, H. contortus campaign; 3,400 tested, under 10 active; shares compounds with hcDAF-12 act; HEK293 Gal4-LXR tk-luc reporter, 24 h; normalized: DMSO 0%, positive control 100%; activation, % at 6.8 µM;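 active means mean percent activation of the reporter above a cutoff set as the average over tested compounds plus their standard deviation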
hcDAF12 conf: H. contortus DAF-12 receptor agonists, confirmation, cell-based, luminescence, HEK293, lit1-tk-luc, triplicate. shares compounds with hcDAF-12 act. HEK293 hcDAF-12 lit1-tk-luc reporter; % of Δ7-dafachronic acid response. activation, % at 6.8 µM. 3,400 tested, 61% active. AID 743032, 2013;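 active means mean activation across triplicate tests above the threshold derived from the earlier primary screen, cut at about 5.5% in these data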;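 further: 0% = DMSO only wells and 100% = 3 µM Δ7-dafachronic acid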
hgDAF12 ag: H. glycines DAF-12 receptor agonists, confirmation, cell-based, luminescence, HEK293, GAL4-LBD fusion; shares compounds with hgDAF-12 ag; HEK293 GAL4-hgDAF12 luciferase reporter, agonist mode; percent of butyrate response; activation, % at 6.8 µM; 3,300 tested, 80% active;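 active means mean activation over triplicate wells above the hit cutoff derived from the earlier primary screen, cut at about 11% in these data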;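 further: 0% = DMSO low control and 100% = 2 mM sodium butyrate high control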
LXR ag 2: LXR agonists, Gal4 luciferase reporter, confirmation, counter-screen for hgDAF-12 agonist project, cell-based, luminescence, HEK293, H. glycines campaign; shares compounds with hgDAF-12 ag; 24 h; activation, % at 6.8 µM; 3,300 tested, under 10 active;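 active means mean activation of the triplicate above a set limit carried over from the primary screen, none filed active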
Starred values were filed as active, the others as inactive; . = no result given. Compounds with a hit are over-represented: about 4.6% of the library has one in this group of screens.

SMILES	hgDAF-12 ag	Wee1 degr inh	DAX1 inh-1	ssDAF-12 act	DAX1 inh-2	hcDAF-12 act	DAX1 inh confirm	SF1 mutant ctr	hgDAF12 ag	LXR ag 2	others
O=C(Nc1cccnc1Cl)c1ccc2c(Cl)c3c(nc2c1)CCC3	17.4*	4.8	5.0*	0.3	1.5	5.6	15.5*	6.1*	19.5*	1.2
Cc1ccnc(NC(=O)c2ccc3c(c2)OCO3)c1	18.2*	2.6	4.9*	-0.8	-1.4	6.3*	7.0*	3.7*	11.0*	0.7
CCc1nnc(NC(=O)CSc2nc3c(cc2C#N)CCC3)s1	9.6	1.8	1.9	-0.2	0.3	0.6	.	.	.	.
C/C(CC(=O)Nc1c(C)cc(C)cc1C)=N\NC(=O)c1cnccn1	7.3	0.0	0.8	-1.7	1.0	-0.2	.	.	.	.
c1ccc(-c2cc(-c3ccccc3)on2)cc1	18.4*	6.1	5.7*	1.7*	3.2	12.0*	17.9*	11.7*	17.7*	0.9	LXR ag=1.3;hcDAF12 conf=8.0*
COC(=O)C1=C(C)NC(C)=C(C(=O)OC)C1C(=O)OCC(=O)c1ccc(Br)cc1	0.8	.	-0.1	-0.7	-0.2	-0.2	.	.	.	.
CCOC(=O)C1(C)CCCN(C(=O)COc2ccccc2)C1 (configuration not stated)	-0.4	.	0.2	-1.2	.	-1.1	.	.	.	.
CCOC(=O)c1ccc(CNC(=O)c2cc(COc3ccccc3SC)on2)o1	14.6*	.	5.4*	-0.2	2.0	3.8	8.8*	4.5*	17.8*	0.8
CCc1cc(C(=O)Nc2ncccc2O)sc1C	20.0*	.	20.2*	0.6	-1.3	6.4*	21.4*	9.0*	24.6*	0.8
CC(C)c1ccc(C(=O)NC2=NCCS2)cc1	17.9*	5.5	5.5*	0.7	-0.4	4.7	18.7*	7.0*	13.6*	0.8
Cc1noc(C)c1NC(=O)Nc1ccc2c(c1)C(=O)N([C@H](C)CO)C[C@H](C)[C@@H](CN(C)C(=O)Nc1ccc3c(c1)OCO3)O2	-0.9	.	-0.1	-1.2	0.8	0.9	.	.	.	.
O=C(Nc1cccc(Cl)c1)c1ccc2sc([C@H]3C[C@H](O)[C@@H](CO)O3)nc2c1	-0.2	.	-1.9	-1.3	.	-0.5	.	.	.	.
Cc1ccc(Cc2c(-c3ccc(C)cc3)nc3cc(C)ccn23)cc1	17.8*	.	6.2*	-0.2	2.1	1.9	2.0	0.5	3.5	0.3
CCN(CC)C(=O)C1=C(C)N(Cc2ccc(C(C)(C)C)cc2)C(=O)C(CC(=O)NC(c2ccccc2)c2ccccc2)C1 (configuration not stated)	-0.9	.	-1.3	-0.8	0.8	-1.0	.	.	.	.
Cc1ccc(C)c(NC(=O)C2COc3ccccc3O2)c1 (configuration not stated)	3.1	.	0.9	-1.2	0.1	-1.9	.	.	.	.
COc1ccc2cc(C[C@@H]3CC[C@@H](CO)O3)ccc2c1	15.2*	.	5.0*	0.1	2.3	3.9	8.1*	5.4*	12.4*	0.6
Cc1nc2sc(C(=O)NCc3nccs3)c(N)c2c(C)c1Cl	4.1	.	1.2	-0.7	.	1.2	.	.	.	.
Cc1nc(Nc2ccccc2)sc1-c1ccccc1	21.2*	3.0	6.7*	1.1*	3.2	9.8*	20.9*	9.8*	20.7*	1.1	LXR ag=1.9;hcDAF12 conf=8.3*
CCN=c1scc(-c2ccc(F)cc2)n1/N=C/c1ccccn1	20.7*	2.3	6.8*	-1.7	1.8	1.9	7.2*	4.8*	7.8	0.4
O=C(CN1C(=O)NC(Cc2c[nH]c3ccccc23)C1=O)Nc1ccc(F)cc1F (configuration not stated)	0.1	.	-0.7	-0.5	1.3	-0.3	.	.	.	.
O=[N+]([O-])c1cc([N+](=O)[O-])c(Oc2cc(Cl)cc(Cl)c2)cc1NN1CCCCC1	0.3	.	0.6	-0.8	-0.5	0.2	.	.	.	.
CCCCC(=O)N/N=C(\C)c1cccc(NC(=O)C2CC2)c1	-1.5	-2.1	0.5	-1.5	1.7	-0.3	.	.	.	.
c1ccc2nc3c(nc2c1)[nH]c1ccccc13	18.3*	6.7	4.6*	1.7*	3.2	7.0*	13.7*	7.6*	17.3*	0.7	LXR ag=1.9;hcDAF12 conf=10.7*
C=CCN1C(=O)[C@H](CC(=O)NCCCC)[C@@]2(C(=O)OCC)CCCC=C12	-2.6	.	-0.3	-0.7	.	-2.6	.	.	.	.
O=c1c2ccccc2nnn1CSc1ccccc1F	13.9*	6.5	6.5*	0.9	3.3	5.9*	11.0*	5.3*	15.1*	0.8
Cn1c(=N)n(CC(=O)c2cccs2)c2ccccc21	17.4*	-3.7	6.0*	0.8	4.0	14.9*	4.3*	4.0*	12.8*	0.4	LXR ag=0.6;hcDAF12 conf=9.5*

High-throughput results (PubChem BioAssay)
